T cruzi growth-1 – T. cruzi proliferation inhibition; T. cruzi beta-gal in NIH3T3, GalScreen luminescence, 90 h; AID 624255; inhibition, % at 8.34 µM; 77,000 tested, 5.9% active;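 active means mean inhibition above about 93%, with at least 55% of replicates each passing it, limit read from the data, passing the limit was not always enough; inconclusive means only one of those two conditions holds; inactive means neither condition holds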
C diff HTS – blocks growth of Clostridium difficile | Clostridium difficile clinical isolate growth, OD600, 24 h; active compounds read low | growth activity, negative = inhibition, % at 16 µg/mL (by protocol) | 86,000 tested, 0.25% active;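 active means mean growth activity at or below -80% and every replicate also at or below -80%; inconclusive means mean at or below -80% but some replicate above -80%; inactive means mean growth activity above -80%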;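 further: 0% = DMSO wells and -100% = levofloxacin 16 µg/mL wells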
Pf Dd2 growth – blocks growth of Plasmodium falciparum Dd2 parasites | activity change, % at 10 µM | 94,000 tested, 2.3% active | P. falciparum Dd2 growth, SYBR Green, 72 h; active compounds read low; in the data active means activity change below about -80%; inconclusive means no clear call, values can overlap the other calls
T cruzi growth-2 – blocks T. cruzi growth in NIH3T3 host cells; shares compounds with T cruzi growth-1; T. cruzi beta-gal in NIH3T3, GalScreen luminescence, 90 h; inhibition, % at 8.35 µM; 5,600 tested, 72% active; AID 651739;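 active means mean replicate inhibition above about 95% and at least 55% of replicates individually reaching it, limit read from the data; inconclusive means only one of the two criteria is met; inactive means neither criterion is met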
T cruzi growth-3 – Trypanosoma cruzi proliferation inhibition. shares compounds with T cruzi growth-1. T. cruzi beta-gal in NIH3T3, GalScreen luminescence, 90 h. inhibition, % at 2.09 µM. 5,600 tested, 21% active;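 active means mean inhibition above about 95%, with at least 55% of replicates also reaching it, limit read from the data; inconclusive means meets just one of the two conditions; inactive means meets neither condition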;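 further: plate controls were neutral control median for no effect and positive control median for full effect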
3T3 cytotox – kills mouse NIH/3T3 fibroblasts; cytotoxicity (signal decrease), % at 8.35 µM; AID 651742; shares compounds with T cruzi growth-1; 5,600 tested, 14% active; NIH/3T3 viability, CellTiter-Glo ATP luminescence, 90 h;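 active means mean signal decrease across replicates above about 35% based on untreated-well scatter, with enough replicates individually passing, limit read from the data; inconclusive means no rule stated though some were filed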;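 further: 0% = median of neutral control wells and 100% = median of positive control wells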
NIH3T3 tox 2 – NIH/3T3 (mouse) viability loss. NIH/3T3 viability, CellTiter-Glo ATP luminescence, 90 h. shares compounds with T cruzi growth-1. AID 651744. inhibition, % at 24.9 µM. 5,600 tested, 56% active;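 active means mean loss of cell viability signal at or above a set limit, and enough replicates individually reaching it; inconclusive means meets only the mean limit or only the replicate share; inactive means meets neither condition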;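 further: 0% = median of neutral control wells and 100% = median of positive control wells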
Starred values were filed as active, the others as inactive; ? = inconclusive; · = no result given; + = active, no number; ! = not active in a repeat. Sampled rows, rich in hits. Any-hit rate of the full collection: about 6.8%.

SMILES	T cruzi growth-1	C diff HTS	Pf Dd2 growth	T cruzi growth-2	T cruzi growth-3	3T3 cytotox	NIH3T3 tox 2
CCCNC(=O)N1CC2(CCN(Cc3nccs3)CC2)c2c([nH]c3cc(OC)ccc23)[C@H]1CO	·	-6	-37	·	·	·	·
C[C@H]1CN([C@@H](C)CO)C(=O)c2cc(C3=CCCCC3)cnc2O[C@@H]1CN(C)C(=O)c1cccc(F)c1	105*	-11	-46	108*	22	-7	53*
CO[C@H](CN(C)C(=O)Nc1ccc(F)cc1)[C@H](C)CN(Cc1ccccc1Cl)[C@H](C)CO	-34	·	-23	·	·	·	·
C[C@H]1CN([C@@H](C)CO)S(=O)(=O)c2ccc(Br)cc2O[C@H]1CN(C)S(=O)(=O)c1ccccc1	·	5	13	·	·	·	·
COc1ccccc1CNC(=O)C[C@@H]1CC[C@@H]2[C@H](COC[C@H](O)CN2Cc2ccccc2)O1	·	10	-19	·	·	·	·
CC(=O)N1[C@@H]2c3ccc(/C=C/c4ccccc4)c(=O)n3C[C@H]1[C@H](CO)[C@H]2C(=O)N(C)C	+	6	·	76	17	1	4
COc1ccc(C#Cc2cnc3c(c2)C(=O)N([C@@H](C)CO)C[C@H](C)[C@H](CN(C)C(=O)Nc2cccc(OC)c2)O3)cc1	58	17	-37	·	·	·	·
C[C@@H]1CCCCO[C@@H](CN(C)CC2CCCCC2)[C@H](C)CN([C@@H](C)CO)C(=O)c2cc(NC(=O)Nc3ccc(F)cc3)ccc2O1	114*	6	-74	99*	77	21	106*
C[C@@H]1CN([C@@H](C)CO)S(=O)(=O)c2ccc(-c3ccccc3)cc2O[C@@H]1CN(C)CC1CC1	71	·	-44	·	·	·	·
C[C@@H]1CN([C@@H](C)CO)S(=O)(=O)c2ccc(C#Cc3ccccc3F)cc2O[C@H]1CN(C)C(=O)Cc1ccncc1	·	24	-58	·	·	·	·
C[C@H](CO)N1C[C@H](C)[C@@H](CN(C)Cc2ccc(-c3ccccc3)cc2)Oc2c(NC(=O)c3nc4ccccc4s3)cccc2C1=O	?	7	-51	105*	87	15	12
COc1ccc(NC(=O)N(C)C[C@H]2OCCCC[C@H](C)Oc3ccc(NC(=O)Nc4ccc5c(c4)OCO5)cc3C(=O)N([C@H](C)CO)C[C@@H]2C)cc1	42	5	0	·	·	·	·
OC[C@@H]1[C@H](c2ccc(-c3ccccc3F)cc2)[C@@H]2CN(Cc3cncnc3)CCCCN12	110*	-9	13	88	82	-20	50*
CCC(=O)N(C)C[C@@H]1Oc2cc(C#CC3CC3)ccc2S(=O)(=O)N([C@@H](C)CO)C[C@@H]1C	53	·	1	·	·	·	·
COCCNC(=O)C[C@H]1CC[C@@H]2[C@H](COC[C@@H](O)CN2Cc2cccc(-c3ccncc3)c2)O1	109*	9	9	92	87	-3	3
C[C@@H]1CCCCO[C@H](CN(C)S(=O)(=O)c2cccs2)[C@H](C)CN([C@H](C)CO)C(=O)c2cc(NC(=O)Nc3ccc(F)cc3)ccc2O1	?	-7	-85*	113*	100*	-16	12
CC=Cc1ccc2n(c1=O)C[C@@H]1[C@@H](CO)[C@H](C(=O)NCCC)[C@H]2N1C(=O)c1ccncc1 (mixture of isomers)	·	-1	40	·	·	·	·
OC[C@H]1[C@H](c2ccc(-c3ccccc3F)cc2)[C@@H]2CN(Cc3cncnc3)CCCCN12	108*	-8	-24	108*	87	4	36*
C[C@@H]1CN([C@H](C)CO)C(=O)c2cccc(NC(=O)c3cnccn3)c2O[C@@H]1CN(C)C(=O)Nc1ccc(F)cc1	-17	-6	14	·	·	·	·
O=C1C[C@@](C(=O)NCCN2CCOCC2)(c2ccc([N+](=O)[O-])cc2)[C@@H](c2ccc(CO)cc2)N1CC12CC3CC(CC(C3)C1)C2	·	-2	·	·	·	·	·
CCCNC(=O)C[C@H]1CC[C@@H]2[C@@H](COc3ccc(NC(=O)Nc4ccccc4)cc3C(=O)N2C)O1	48	-1	-11	·	·	·	·
CNC[C@@H]1Oc2cc(C#CC3CCCC3)ccc2S(=O)(=O)N([C@@H](C)CO)C[C@H]1C	-103	-6	-55	·	·	·	·
O=S(=O)(c1ccc(F)cc1)N1C[C@@H]2[C@H](c3ccccc31)[C@H](CO)N2Cc1ccccc1Cl	83	3	-50	·	·	·	·
O=C(C[C@@H]1CC[C@@H]2[C@H](COC[C@@H](O)CN2Cc2ccc(Oc3ccccc3)cc2)O1)N1CCN(c2ccccc2)CC1	96*	24	-71	98*	67	11	32*
Cc1ccc(-c2cnc3c(c2)C(=O)N([C@H](C)CO)C[C@H](C)[C@@H](CN(C)C(=O)CN(C)C)O3)cc1	·	-1	-8	·	·	·	·
SMILES	T cruzi growth-1	C diff HTS	Pf Dd2 growth	T cruzi growth-2	T cruzi growth-3	3T3 cytotox	NIH3T3 tox 2
C[C@H]1CN([C@@H](C)CO)C(=O)c2cccc(NC(=O)c3ccncc3)c2O[C@H]1CN(C)C(=O)Nc1cccc2ccccc12	96*	5	-6	?	76	-10	1
C[C@H](CO)N1C[C@H](C)[C@H](CN(C)C(=O)c2cccc(F)c2)Oc2cc(C#CC3CC3)ccc2S1(=O)=O	·	6	35	·	·	·	·
Cc1noc(C)c1NC(=O)Nc1ccc2c(c1)C(=O)N([C@H](C)CO)C[C@@H](C)[C@H](CN(C)S(=O)(=O)c1cn(C)cn1)OCCCC[C@H](C)O2	11	-9	27	·	·	·	·
Cc1ccc(S(=O)(=O)N(C)C[C@@H]2OCCCC[C@@H](C)Oc3ccc(NS(=O)(=O)c4cccs4)cc3C(=O)N([C@H](C)CO)C[C@@H]2C)cc1	61	·	-56	·	·	·	·
COc1cccc(C(=O)Nc2ccc3c(c2)C(=O)N(C)[C@@H]2CC[C@H](CC(=O)NCCCN4CCOCC4)O[C@@H]2CO3)c1	-56	-4	·	·	·	·	·
C[C@H](CO)N1C[C@H](C)[C@H](CN(C)S(=O)(=O)c2ccccc2)Oc2ncc(/C=C/c3ccccc3)cc2C1=O	113*!	-6	-49	?	78	13	71*
C[C@@H]1CN([C@@H](C)CO)C(=O)c2cc(NC(=O)Nc3ccc(C(F)(F)F)cc3)ccc2O[C@H]1CN(C)C(=O)NC1CCCCC1	·	2	-24	·	·	·	·
C[C@@H]1CN([C@H](C)CO)C(=O)c2cc(NS(=O)(=O)c3cn(C)cn3)ccc2O[C@@H](C)CCCCO[C@H]1CN(C)CC1CCCCC1	-20	-3	18	·	·	·	·
O=C(C[C@H]1C[C@@H]2c3cc(NC(=O)Nc4ccc(C(F)(F)F)cc4)ccc3O[C@@H]2[C@H](CO)O1)NCc1ccc(Cl)cc1	?	·	2	108*	49	22	-4
C[C@H](CO)N1C[C@H](C)[C@@H](CN(C)CC2CC2)Oc2cc(C#C[C@@H](C)O)ccc2S1(=O)=O	74	3	-51	·	·	·	·
